Source: PubChem
Tau fibril ThT – blocks human tau fibril formation measured by thioflavin T; P10636; recombinant tau K18 P301L, heparin-induced fibrillization, ThT fluorescence; Potency, µM (titrated, usually from 57.4 µM), most hits filed as inhibitors; 270,000 tested, 2.1% active; further: nearly all actives have a fitted effect of over 55% in size
Target sequence (P10636 561-689 P618L limits assumed): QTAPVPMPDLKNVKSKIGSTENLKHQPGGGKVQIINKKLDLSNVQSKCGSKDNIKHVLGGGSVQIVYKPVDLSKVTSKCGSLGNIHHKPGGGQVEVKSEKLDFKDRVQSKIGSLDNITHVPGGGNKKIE
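Fibril formation assay: tau K18 P301L at 15 uM with trace Alexa 594 label, heparin inducer 20 uM, pH 7 sodium acetate buffer, 37 C for 6 hr; endpoint ThT signal.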
Tau fluor cs – counter-screen for tau fibril formation inhibitors; tau K18 P301L Alexa594 fluorescence, heparin fibrillization; Potency, µM (top dose mostly 57.7 µM); 280,000 tested, 0.93% active; further: nearly all actives have a fitted effect of over 55% in size
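Human tau K18 P301L (15 uM unlabeled, 0.24 uM Alexa 594-labeled) in 100 mM sodium acetate pH 7 with 20 uM heparin, 6 hr at 37 C. ThT 30 uM added, 1 hr ambient; Alexa 594 FP and total fluorescence read at 555/632 nm.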
Gal4-VP16 FLuc – Gal4-VP16 reporter inhibition counter-screen; Potency, µM (series often up to 53.6 µM), actives largely listed as inhibitors; AID 2546; Drosophila S2 Gal4-VP16 UAS-luciferase, luminescence, 20 h; 310,000 tested, 3.5% active;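 further: Gal4-VP16 expression switched on by copper sulfate through the metallothionein promoter; nearly all actives have a fitted effect of over 50% in size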
Tau fibril FP – inhibitors of human tau fibril formation; Potency, µM (series often up to 57.7 µM), usual class: inhibitors; AID 1468; P10636; K18 P301L tau heparin fibrillization, Alexa594 FP, 6 h; 280,000 tested, 0.39% active; further: nearly all actives have a fitted effect of over 55% in size
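Recombinant K18 P301L […], labeled with Alexa 594 at 0.24 uM over 15 uM unlabeled; heparin inducer 20 uM final; 37 C, 6 hr; FP endpoint.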
RORg inh – ROR gamma (mouse) transcription inhibition; P51450; Drosophila S2 Gal4-RORgamma UAS-luciferase reporter, 20 h; Potency, µM (titrated, usually from 53.6 µM), most hits filed as inhibitors; 310,000 tested, 5.4% active; AID 2551; further: nearly all actives have a fitted effect of over 60% in size
Target sequence (P51450 whole entry, looked up, the tested form may be a part): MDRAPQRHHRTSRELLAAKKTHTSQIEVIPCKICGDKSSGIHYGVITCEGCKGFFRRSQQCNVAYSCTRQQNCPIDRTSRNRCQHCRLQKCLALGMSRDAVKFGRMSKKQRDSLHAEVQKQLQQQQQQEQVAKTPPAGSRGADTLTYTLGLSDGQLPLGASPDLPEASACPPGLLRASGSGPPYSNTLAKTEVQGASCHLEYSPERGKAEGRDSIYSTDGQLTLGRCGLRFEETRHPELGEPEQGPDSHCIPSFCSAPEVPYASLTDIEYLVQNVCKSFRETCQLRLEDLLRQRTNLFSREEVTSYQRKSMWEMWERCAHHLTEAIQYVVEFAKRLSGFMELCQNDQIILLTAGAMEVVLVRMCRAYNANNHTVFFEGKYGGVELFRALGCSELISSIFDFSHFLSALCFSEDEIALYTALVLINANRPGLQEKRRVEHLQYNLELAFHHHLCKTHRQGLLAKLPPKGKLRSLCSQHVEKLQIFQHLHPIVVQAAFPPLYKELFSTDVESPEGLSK
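In this cell-based reporter format, copper sulfate (700 uM final) drives Gal4–ROR gamma fusion expression from a metallothionein promoter in Drosophila Schneider cells; compounds preincubated 1 hr, reporter read after 20 hr at ambient temperature.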
A number is an active result; [ ] = another dose, or the depositor's remark. Only some compounds are listed: those with a hit (about 7.3% of all), similar ones and a draw of the others. The call rests on the fitted dose curve; in most records, active means well fitted curve in the direction sought with a large enough effect; inconclusive means small, poorly fitted or top-dose-only effect, or another doubt; inactive means no such curve, though single readings can be large; an effect the other way counts as inactive or inconclusive.

Screening COc1cc(/C=C2\SC(=S)N(NC(=O)c3ccccc3OC)C2=O)ccc1O returned Gal4-VP16 FLuc inactive and RORg inh inactive.
Cc1cccc2c1c(N=NC(N)=S)c(O)n2C1OC(CO)C(O)C(O)C1O (centres undefined) was read as Gal4-VP16 FLuc inactive and RORg inh inactive.
For O=C(CCC(=O)c1ccc(Oc2ccccc2)cc1)Nc1ccc(Cl)cc1Cl the results were Tau fibril ThT inactive, Tau fluor cs inactive, Gal4-VP16 FLuc inactive, Tau fibril FP inactive and RORg inh inactive.
C[C@H](O)C(=O)Nc1c(I)c(C(=O)NC(CO)CO)c(I)c(C(=O)NC(CO)CO)c1I was read as Gal4-VP16 FLuc inactive and RORg inh inactive[2.98 µM].
Cc1cc(Nc2cccc(Cl)c2)nc2ccc(NC(=O)c3ccc(F)cc3Cl)cc12 was read as Tau fibril ThT inconclusive, Tau fluor cs 4.5µM[quencher] and Tau fibril FP inconclusive.
Cc1cc(NC(=O)c2cc(-c3ccccn3)nc3c(Cl)cccc23)no1 was read as Gal4-VP16 FLuc inactive and RORg inh inconclusive.
For CC1CCN(C2=C(NS(=O)(=O)c3ccccc3)C(=O)c3ccccc3C2=O)CC1 the results were Tau fibril ThT 13µM, Tau fluor cs 11µM[quencher], Gal4-VP16 FLuc inactive, Tau fibril FP inconclusive and RORg inh inactive.
`Nc1cc(-c2ccc(Cl)cc2)nn1S(=O)(=O)c1cccc2nsnc12` gave Tau fibril ThT inconclusive, Tau fluor cs 18µM[quencher], Gal4-VP16 FLuc inactive, Tau fibril FP inactive and RORg inh inactive.
COC(=O)c1cc(C)[nH]c2c(C)cc3nc4ccccc4c3c12 was read as Tau fibril ThT inconclusive, Tau fluor cs 25µM[quencher], Gal4-VP16 FLuc inactive, Tau fibril FP inconclusive and RORg inh inactive.
Screening Cc1ccccc1CNC(=O)Cc1ccc(NC(=O)N2CCCCc3ccccc32)cc1 returned Tau fibril ThT inactive, Tau fluor cs inactive and Tau fibril FP inactive.
`CCN1CNC(=S)N(c2ccccc2OC)C1` gave Tau fibril ThT inactive, Tau fluor cs inactive, Gal4-VP16 FLuc inactive, Tau fibril FP inactive and RORg inh inactive.
For Cc1cc(Nc2ccccc2)nn1C(=O)c1ccc(Br)cc1 the results were Tau fibril ThT inactive, Tau fluor cs 7.9µM[quencher], Gal4-VP16 FLuc inactive, Tau fibril FP inactive and RORg inh inactive.
`CCCn1nnc(NC(=S)NC(=O)C(C)(C)C)n1` gave Tau fibril ThT inactive, Tau fluor cs inactive, Gal4-VP16 FLuc 8.91µM, Tau fibril FP inactive and RORg inh 3.55µM.
Screening Cc1ncc(C[n+]2csc(CCOP(=O)(O)O)c2C)c(N)n1 returned Gal4-VP16 FLuc inactive and RORg inh inactive.
COC(=O)c1ccc(-c2nc(O)c(C)s2)cc1 was read as Tau fibril ThT 13µM, Tau fluor cs inactive, Gal4-VP16 FLuc inactive[10 µM], Tau fibril FP inconclusive and RORg inh inactive.
`Cc1ccccc1-c1nc(SCC(=O)NCc2ccco2)c2c(=O)n(C)c(=O)n(C)c2n1` gave Tau fibril ThT inactive, Tau fluor cs inactive and Tau fibril FP inactive.
COc1ccc(-c2oc3ncn4nc(-c5cccc(C)c5)nc4c3c2-c2ccc(OC)cc2)cc1 was read as Tau fibril ThT inactive, Tau fluor cs inactive and Tau fibril FP inactive.
Screening CC1=NN(C(N)=S)C(=O)C1N=Nc1cccc(Cl)c1C (centres undefined) returned Gal4-VP16 FLuc 1µM and RORg inh 0.35µM.
`Cc1nnc(SCC(=O)Nc2sccc2C(N)=O)n1Cc1ccccc1` gave Tau fibril ThT inactive, Tau fluor cs inactive, Gal4-VP16 FLuc inactive, Tau fibril FP inactive and RORg inh 4.5µM.
N/C(=N\OC(=O)c1ccc(Cl)cc1Cl)c1cccnc1 was read as Tau fibril ThT inactive, Tau fluor cs inactive, Gal4-VP16 FLuc inconclusive, Tau fibril FP inactive and RORg inh inactive.
O=C(CNc1ccc(Cl)cc1)NNC(=S)NCc1ccccc1 was read as Tau fibril ThT inactive, Tau fluor cs inconclusive, Gal4-VP16 FLuc inconclusive, Tau fibril FP inactive and RORg inh 10µM.
`NC(=O)c1c(/N=C/c2cccs2)sc2c1CCCC2` gave Tau fibril ThT 2.2µM, Tau fluor cs inactive, Gal4-VP16 FLuc inactive, Tau fibril FP inactive and RORg inh inactive.
COc1cc(-c2nc(-c3ccc4c(c3)-c3ccccc3S4(=O)=O)c(-c3ccccc3)[nH]2)cc(OC)c1O was read as Tau fibril ThT inactive, Tau fluor cs inconclusive, Gal4-VP16 FLuc 4.5µM, Tau fibril FP inconclusive and RORg inh inconclusive.
`CCc1ccc(NC(=O)N2CCC(N3CCN(Cc4ccc(C)cc4)C(=O)C3=O)CC2)cc1` gave Tau fibril ThT inactive, Tau fluor cs inactive and Tau fibril FP inactive.
COCCN=c1scc(-c2ccccc2)n1/N=C/c1c[nH]c2ccccc12 was read as Tau fibril ThT 12.6µM, Tau fluor cs 10µM[quencher], Gal4-VP16 FLuc inactive, Tau fibril FP inconclusive and RORg inh inconclusive.
Screening O=C(NC(=S)NC1C2CC3CC(C2)CC1C3)c1ccccc1 (centres undefined) returned Gal4-VP16 FLuc 1.8µM and RORg inh 1.6µM.
For O=C(CCN1Cc2ccccc2C1)c1ccc2c(c1)OCCO2 the results were Tau fibril ThT inconclusive, Tau fluor cs inactive, Gal4-VP16 FLuc 16µM, Tau fibril FP inactive and RORg inh 13µM.
O=C(NCCCO)C(=O)NCC(c1ccc2c(c1)OCO2)N1CCOCC1 (centres undefined) was read as Tau fibril ThT inactive, Tau fluor cs inactive and Tau fibril FP inactive.
For CCc1nnc(NC(=O)CSc2nnc(CNC(=O)c3ccc(OC)c(OC)c3)o2)s1 the results were Tau fibril ThT inactive, Tau fluor cs inactive, Gal4-VP16 FLuc inactive, Tau fibril FP inactive and RORg inh inactive.
For CC(NC(=S)NC(=O)c1ccccc1Br)c1ccccc1 (centres undefined) the results were Gal4-VP16 FLuc 7.1µM and RORg inh 6.3µM.
`Cc1cc(C(=O)Nc2ccccn2)no1` gave Tau fibril ThT inactive, Tau fluor cs inactive, Tau fibril FP inactive and RORg inh inactive[0.365 µM].
CN(C)c1ncc2nc(-c3ccccc3)c(=O)n(Cc3cccs3)c2n1 was read as Gal4-VP16 FLuc inactive and RORg inh inactive.
COc1ccc(CNc2nc(-c3ccc4c(c3)OCO4)nc3ccccc23)c(OC)c1 was read as Gal4-VP16 FLuc inactive and RORg inh inactive.
O=C(CCCSc1nc2ccccc2[nH]1)Nc1nnc(-c2ccccc2)o1 was read as Tau fibril ThT inactive, Tau fluor cs inactive, Gal4-VP16 FLuc inactive, Tau fibril FP inactive and RORg inh 13µM.
